PubChem BioAssay (NCATS)
Records with an inconclusive call do not appear. The source made the active and inactive calls. Calls follow the shape of the dose curve; as a rule, active = well fitted inhibition curve with a large enough effect; inconclusive = small, poorly fitted or top-dose-only effect; inactive = flat fitted curve, though single readings scatter.

Experiments:
Assay in all cases: qHTS profiling for inhibitors of Plasmodium falciparum proliferation (AID 504749); also: nearly all actives have a fitted effect of over 60% in size
Settings in all cases: P. falciparum in erythrocytes, SYBR Green DNA, 72 h; series mostly up to 28.7 µM
[1] = tested on: AA1029
Procedure, shortened: (§1)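 P. falciparum-infected erythrocytes (0.3% parasitemia, 2.5% hematocrit final) were exposed to compounds for 72 h at 37 C in 5% CO2, then lysed with SYBR Green buffer overnight at room temperature; parasite DNA fluorescence was normalized to artemisinin and DMSO controls.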

[2] = tested on: AS120
Procedure, shortened: as §1

[3] = tested on: ATS189
Procedure, shortened: as §1

[4] = tested on: ATS95
Procedure, shortened: as §1

[5] = tested on: C2A
Procedure, shortened: as §1

[6] = tested on: CP185
Procedure, shortened: as §1

[7] = tested on: CP191
Procedure, shortened: as §1

[8] = tested on: CP192
Procedure, shortened: as §1

[9] = tested on: CP194
Procedure, shortened: as §1

[10] = tested on: CP201
Procedure, shortened: as §1

[11] = tested on: CP203
Procedure, shortened: as §1

[12] = tested on: CP211
Procedure, shortened: as §1

[13] = tested on: CP217
Procedure, shortened: as §1

[14] = tested on: CP237
Procedure, shortened: as §1

[15] = tested on: CP238
Procedure, shortened: as §1

[16] = tested on: CP247
Procedure, shortened: as §1

[17] = tested on: CP250
Procedure, shortened: as §1

[18] = tested on: CP252
Procedure, shortened: as §1

[19] = tested on: CP256
Procedure, shortened: as §1

[20] = tested on: CP215
Procedure, shortened: as §1

Measured: Potency
Potency is read from the fitted curve at half-maximal effect.

CCCc1nc(C(C)(C)O)c(C(=O)OCc2oc(=O)oc2C)n1Cc1ccc(-c2ccccc2-c2nn[nH]n2)cc1
not listed: [20]
inactive: all other assays above

NCCN
inactive: all assays above

CC/C(=C(/CC)c1ccc(OP(=O)(O)O)cc1)c1ccc(OP(=O)(O)O)cc1
inactive: all assays above

Cc1ncc(C[n+]2csc(CCO)c2C)c(N)n1
not listed: [19] | [20]
inactive: all other assays above

NC(=O)C1c2ccccc2CCc2ccccc21
not listed: [16]
inactive: all other assays above

c1ccc2c(c1)OCC(CN1CCCCC1)O2 (configuration not stated)
not listed: [14]
inactive: all other assays above

O=C(NCCNCC(O)COc1ccc(O)cc1)N1CCOCC1 (configuration not stated)
inactive: all assays above

CCN(CC)CCC(=O)N1c2ccccc2Sc2ccc(C(F)(F)F)cc21
not listed: [16] | [19]
inactive: all other assays above

C=Cc1ccc(S(=O)(=O)O)cc1
inactive: all assays above

Cc1c(Cl)cccc1Nc1ncccc1C(=O)O
inactive: all assays above

O=S(=O)(O)CCCS(=O)(=O)O
inactive: all assays above

C[C@H](CCCC(C)(C)O)[C@H]1CC[C@H]2[C@@H]3CC=C4C[C@@H](O)CC[C@]4(C)[C@H]3CC[C@]12C
not listed: [14] | [17]
inactive: all other assays above

COc1cc(C)c(/C=C/C(C)=C/C=C/C(C)=C/C(=O)O)c(C)c1C
not listed: [20]
inactive: all other assays above

COc1ccc(C(=O)c2ccc(C)cc2)c(O)c1
not listed: [12]
inactive: all other assays above

CC/C=C\C/C=C\C/C=C\C/C=C\C/C=C\CCCC(=O)O
not listed: [16]
inactive: all other assays above

COc1ccc(C(=O)CCC(=O)O)c2ccccc12
not listed: [16]
inactive: all other assays above

O=C1CCC(c2ccccc2)(C2CCN(Cc3ccccc3)CC2)C(=O)N1 (configuration not stated)
active: [14] 11.2 µM
inactive: all other assays above

OCCCNc1ccccc1
not listed: [16]
inactive: all other assays above

C[C@H](CCC(=O)O)[C@H]1CC[C@H]2[C@@H]3CC[C@@H]4C[C@H](O)CC[C@]4(C)[C@H]3C[C@H](O)[C@]12C
inactive: all assays above

Cc1c(C)c2c(c(C)c1OC(=O)CCC(=O)O)CC[C@@](C)(CCC[C@H](C)CCC[C@H](C)CCCC(C)C)O2
not listed: [14]
inactive: all other assays above

O=C(O)/C=C/C(=O)Nc1ccc(S(=O)(=O)Nc2nccs2)cc1
not listed: [11]
inactive: all other assays above

CC(=O)N[C@@H]1C(O[C@H]2O[C@H](C(=O)O)C(O)[C@H](O)[C@H]2O)[C@H](O)[C@@H](CO)O[C@H]1O[C@@H]1C(C(=O)O)O[C@@H](O[C@H]2[C@H](O)[C@@H](CO)OC(O)[C@@H]2NC(C)=O)[C@H](O)[C@H]1O (some centres not stated)
not listed: [11]
inactive: all other assays above

CCSc1ccc2c(c1)N(CCCN1CCN(C)CC1)c1ccccc1S2
not listed: [11]
inactive: all other assays above

O=P(O)(O)O
not listed: [11]
inactive: all other assays above

CC(CC=O)CCCC(C)(C)O (configuration not stated)
not listed: [11]
inactive: all other assays above

CC1CC(O)CC(C)(C)C1 (configuration not stated)
not listed: [11]
inactive: all other assays above

CCC(O)c1ccccc1 (configuration not stated)
not listed: [11]
inactive: all other assays above

CCCCC(CC)COS(=O)(=O)O (configuration not stated)
not listed: [11]
inactive: all other assays above
